FMDV inh – blocks foot and mouth disease virus; Potency, µM (doses to about 57.9 µM), for inactives: at the top dose activity change, negative = inhibition, most hits filed as inhibitors; FMDV antiviral cell-based qHTS; hit rate 1.2% among 410,000; calls by dose curve; tested in HEK293T cells; further: read-out not given here; potency means the concentration at half of the fitted maximal effect; nearly all actives have a fitted effect of over 45% in size
Sm TGR block – inhibitors of Schistosoma mansoni thioredoxin glutathione reductase | Q962Y6 | purified TGR, DTNB reduction, TNB absorbance 405 nm | Potency, µM (highest dose often 114 µM), for inactives: at the top dose activity change, negative = inhibition, actives largely listed as inhibitors | hit rate 3% among 360,000 | AID 485364; further: potency means the concentration at half of the fitted maximal effect; nearly all actives have a fitted effect of over 60% in size
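First, TGR (20 nM dispensed) and NADPH were mixed with compound. Second, a 15 min room-temperature incubation followed. Third, further NADPH and then DTNB were added to start the reaction. Finally, TNB absorbance was monitored kinetically.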
TbPYK inhibitor – inhibitors of Trypanosoma brucei pyruvate kinase. Q57TT1. TbPYK enzyme, Kinase-Glo Plus ATP luminescence, 45 min. Potency, µM (doses to about 76.8 µM), for inactives: at the highest dose activity, negative = inhibition, hits mostly inhibitors. hit rate 0.12% among 410,000; further: potency means the concentration at half of the fitted maximal effect; nearly all actives have a fitted effect of over 50% in size
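Readout: single end-point luminescence (Kinase-Glo Plus, 10 min). Reaction conditions were TbPYK/substrate plus 130 uM ADP, 45 min at RT, pH 7.2 TEA buffer. No-enzyme wells served as controls, and data were normalized before concentration-response fitting.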
FBPA Giardia inh – blocks Giardia fructose-bisphosphate aldolase activity; purified Giardia FBPA; Potency, µM (doses to about 59.6 µM), for the others: top-dose activity, negative = inhibition, most hits filed as inhibitors; hit rate 0.71% among 290,000; AID 2451; further: potency means the concentration at half of the fitted maximal effect; nearly all actives have a fitted effect of over 55% in size
Target sequence (A8B2U2 whole entry, looked up): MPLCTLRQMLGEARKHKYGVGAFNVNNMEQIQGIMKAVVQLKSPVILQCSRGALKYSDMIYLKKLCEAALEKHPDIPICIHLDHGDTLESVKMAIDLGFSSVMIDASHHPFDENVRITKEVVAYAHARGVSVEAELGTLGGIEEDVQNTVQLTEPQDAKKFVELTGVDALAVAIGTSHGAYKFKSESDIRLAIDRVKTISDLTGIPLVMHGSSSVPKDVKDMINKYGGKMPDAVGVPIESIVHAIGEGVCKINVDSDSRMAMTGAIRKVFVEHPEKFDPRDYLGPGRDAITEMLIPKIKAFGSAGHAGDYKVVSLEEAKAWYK
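Giardia FBPA (40 nM reagent) was preincubated 10 min at RT with compound (up to 57.5 uM final), then substrate plus GAPDH/TPI/NAD/arsenate coupling system with diaphorase/resazurin was added; resorufin fluorescence (525/598 nm) was read after 20 min.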
RE007 growth inh – less growth of the S. pombe RE007 Vpr strain; Potency, µM (series often up to 92.2 µM), without a hit: at the top dose activity change, negative = less growth, actives largely listed as inhibitors; S. pombe RE007 Vpr strain, BacTiter-Glo ATP luminescence, 24 h; hit rate 0.21% among 360,000; active means well fitted falling curve with a large enough effect; inconclusive means small, poorly fitted or top-dose-only effect; inactive means no such curve, though single readings can be large or run the other way; further: potency means the concentration at half of the fitted maximal effect; nearly all actives have a fitted effect of over 50% in size
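Fission yeast strain RE007, carrying one chromosomally integrated HIV-1 vpr copy, was seeded at OD 0.01 in PMG+AL medium with 23 nL pinned compound. After 24 h at 30 °C and 99% humidity, viability was read by BacTiter-Glo luminescence.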
HCMV antiviral – blocks human cytomegalovirus replication; AID 1259415; hit rate 4.5% among 410,000; HFF cells, HCMV-luciferase reporter, 72 h; stronger effect = lower value; activity change, negative = inhibition, % at 57.5 µM; in the data active means activity change below about -60%; inconclusive means no clear call, values can overlap the other calls; inactive means above about -39%
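Cell-based, HFFs, 1000 cells/well, 16 h 37C; cpds in DMSO + HCMV-luc, MOI 1 PFU/cell; 72 h 37C; OneGlo luminescence after 5 min RT; norm. to buffer vs Salinomycin 10uM.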
* hit, by the source's call; u = inconclusive; x = not tested or not shown; + = active, no number; [ ] = remark or other dose. Shown are actives, neighbours in structure and some others; about 7.7% of the full set was active somewhere. Unless noted, the call rests on the fitted dose curve; in most records, active means well fitted curve in the direction sought with a large enough effect; inconclusive means small, poorly fitted or top-dose-only effect, or another doubt; inactive means no such curve, though single readings can be large; an effect the other way counts as inactive or inconclusive. On the % scale 0 is the no-effect control and ±100 the full control effect.

SMILES	FMDV inh	Sm TGR block	TbPYK inhibitor	FBPA Giardia inh	RE007 growth inh	HCMV antiviral
CCCOc1ccc(/C=C/c2c([N+](=O)[O-])c(=O)n(C)c(=O)n2C)cc1	u	0%	3%	7%	-5%	u
CC[C@@]1(O)C(=O)OCc2c1cc1n(c2=O)Cc2cc3c(CN(C)C)c(O)ccc3nc2-1	-12%	x	-10%	-15%	4%[18.4 µM]	-97*
Cc1nn(C)c(C)c1NC(=O)COc1ccc(Cl)cc1	u	6%	-7%	x	-19%	0
CCCN1Cc2cccc(C(=O)Nc3cc(C)cc(C)c3)c2C1=O	-14%	2%	6%	x	x	2
O=C1NC(=O)N(CCc2ccc(F)cc2)C(=O)/C1=C\C=C\c1ccccc1	10µM*	u	4%	1%	-2%	-33
CC/C=C\C/C=C\C/C=C\C/C=C\C=C\C(O)CCCC(=O)O (stereo not given)	x	x	x	2%	x	x
O=C(CSc1n[nH]c(-c2ccccc2)n1)NCCc1ccccc1	-27%	-5%	-5%	x	x	-1
COC(=O)c1ccccc1NC(=O)c1nc(S(=O)(=O)Cc2ccccc2F)ncc1Cl	-17%	-24%	6%	x	x	24
Cc1cccc(C(=O)N=c2c(C#N)cc3c(=O)n4cccc(C)c4nc3n2Cc2ccco2)c1	6%	45µM*	-3%	-22%	8%	-31
Cc1ccc(O)c(NC(=O)COCc2cc(-c3ccco3)on2)c1	-8%	-4%	3%[15.4 µM]	x	x	+
COc1ccc(C2=CC(c3ccc(Cl)cc3)n3cnnc3N2)cc1OC (stereo not given)	36%	25µM*	3%	-8%	-4%	0
COc1cc(OC)c(NC(=O)Cn2cnc3sc(C)c(S(=O)(=O)N4CCN(C)CC4)c3c2=O)cc1Cl	-3%	4%	2%	x	x	-3
Cc1ccc2nc(NC(=O)C3CCN(S(=O)(=O)c4cccs4)CC3)sc2c1	u	1%	u	-2%	-14%	-94*
CCN(CC(=O)Nc1ccc(NC(C)=O)cc1)CC(=O)Nc1cccc(Cl)c1	-11%	-10%	8%	-5%	-5%	15
O=C(N/N=C/c1ccncc1)c1ccc(OCc2ccccc2)cc1	-14%	2%	3%	2%	2%	-62*
CCC1CCCCN1Cc1ccc(CNS(=O)(=O)c2ccc3c(c2)oc(=O)n3C)o1 (stereo not given)	-9%	79µM*	-8%	-13%	-9%	-17
Cc1cccc(Nc2c(-c3cccs3)nc3nc(C)cc(C)n23)c1	21%	0%	-5%	x	x	28
Cn1cc(C(=O)O)c(=O)c2cc(S(=O)(=O)N3CCOCC3)ccc21	u	2%	-4%	x	x	-24
CC(C)NC(=O)c1csc(N2CCN(CCc3ccccc3)C2=O)n1	x	x	x	x	x	11
CCc1ccc(C(=O)c2cnc3ccc(F)cc3c2S(=O)(=O)c2ccccc2)cc1	u	-16%	3%	x	x	-2
Cc1ccc2nc(-c3ccccn3)c(Nc3ccc(F)cc3)n2c1	u	6%	1%	x	x	-94*
COC(=O)C1=C(c2ccc(F)cc2OCc2ccccc2)C[C@@H]2CC[C@H]1N2C(=O)NCc1ccc(C)cc1	-3%	-1%	3%	x	-3%	-67*
Oc1ccc2c3c1O[C@H]1c4[nH]c5ccccc5c4C[C@@]4(O)C(C2)N(CC2CC2)CC[C@]314	x	18µM*	x	-12%	x	x
Cc1ccc(S(=O)(=O)Nc2ccc(=O)n(Cc3ccc(Cl)c(Cl)c3)c2)cc1	-13%	40µM*	-1%	u	-22%	13
O=C1CC(c2ccco2)CC(O)=C1C=Nc1cc(Cl)cc(Cl)c1 (stereo not given)	u	18µM*	-11%	-12%	-22%	23
COc1cccc(-c2nnc(-c3ccccc3NC(=O)c3cccc(C(F)(F)F)c3)o2)c1	36%	-7%	2%	x	x	-13
CCCN(CCC)CCCNC(=O)C1CCN(c2nc3ccc(CC)cc3s2)CC1	13%	-7%	5%	x	x	-101*
COc1cccc(C(=O)NCC(c2ccc(N(C)C)cc2)N2CCc3ccccc32)c1 (stereo not given)	-16%	-4%	4%	x	x	-68*
Cc1cccc(-n2c(-c3ccncc3)n[nH]c2=S)c1C	-4%	1%	u	-26%	0%	-6
